The source of these data is ChEMBL document CHEMBL3988442, “University of Dundee, Small-Polar-MMV Screening Library” (2021).

For some assays here: Entries with a potency or affinity are not part of this list.

What all share (set-up): scale not given: direction of the effect not stated beside the values
For assay [1], the target named is Protein translocase subunit SecA (Escherichia coli (strain K12)) (UniProt P10408). Put plainly: Assay to Identify E. coli SecA ATPase Inhibitors. The class given is functional. The note with it: 30 µM.
Sequence of Protein translocase subunit SecA (Escherichia coli (strain K12)) (P10408 whole entry): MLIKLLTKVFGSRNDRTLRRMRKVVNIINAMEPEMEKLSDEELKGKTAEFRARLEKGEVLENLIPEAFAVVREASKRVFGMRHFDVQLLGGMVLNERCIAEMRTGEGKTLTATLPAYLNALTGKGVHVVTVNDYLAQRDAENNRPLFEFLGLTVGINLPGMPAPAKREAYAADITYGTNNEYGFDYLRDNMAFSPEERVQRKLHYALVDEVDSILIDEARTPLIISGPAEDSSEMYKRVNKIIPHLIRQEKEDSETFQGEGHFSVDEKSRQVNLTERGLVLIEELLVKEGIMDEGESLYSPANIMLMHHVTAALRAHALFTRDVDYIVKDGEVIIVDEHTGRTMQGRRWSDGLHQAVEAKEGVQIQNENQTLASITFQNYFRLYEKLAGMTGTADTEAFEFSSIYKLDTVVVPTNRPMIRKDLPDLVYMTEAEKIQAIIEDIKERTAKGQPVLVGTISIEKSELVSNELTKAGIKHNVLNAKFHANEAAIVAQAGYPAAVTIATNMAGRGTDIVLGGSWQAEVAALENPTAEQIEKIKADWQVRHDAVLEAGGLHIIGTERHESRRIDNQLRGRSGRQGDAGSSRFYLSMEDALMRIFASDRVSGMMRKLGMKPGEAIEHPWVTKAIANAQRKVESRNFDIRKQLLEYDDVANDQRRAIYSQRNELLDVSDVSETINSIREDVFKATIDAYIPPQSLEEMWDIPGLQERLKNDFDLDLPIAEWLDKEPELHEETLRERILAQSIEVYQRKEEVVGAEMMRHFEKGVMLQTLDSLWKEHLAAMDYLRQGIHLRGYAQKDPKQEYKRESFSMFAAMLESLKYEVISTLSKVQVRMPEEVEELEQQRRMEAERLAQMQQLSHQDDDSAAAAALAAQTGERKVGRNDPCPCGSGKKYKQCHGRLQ
Assay [2] addresses T1, Ubiquitin-activating enzyme e1, putative (Leishmania donovani (strain BPK282A1)) (UniProt E9BSI1).
T1 sequence (whole entry): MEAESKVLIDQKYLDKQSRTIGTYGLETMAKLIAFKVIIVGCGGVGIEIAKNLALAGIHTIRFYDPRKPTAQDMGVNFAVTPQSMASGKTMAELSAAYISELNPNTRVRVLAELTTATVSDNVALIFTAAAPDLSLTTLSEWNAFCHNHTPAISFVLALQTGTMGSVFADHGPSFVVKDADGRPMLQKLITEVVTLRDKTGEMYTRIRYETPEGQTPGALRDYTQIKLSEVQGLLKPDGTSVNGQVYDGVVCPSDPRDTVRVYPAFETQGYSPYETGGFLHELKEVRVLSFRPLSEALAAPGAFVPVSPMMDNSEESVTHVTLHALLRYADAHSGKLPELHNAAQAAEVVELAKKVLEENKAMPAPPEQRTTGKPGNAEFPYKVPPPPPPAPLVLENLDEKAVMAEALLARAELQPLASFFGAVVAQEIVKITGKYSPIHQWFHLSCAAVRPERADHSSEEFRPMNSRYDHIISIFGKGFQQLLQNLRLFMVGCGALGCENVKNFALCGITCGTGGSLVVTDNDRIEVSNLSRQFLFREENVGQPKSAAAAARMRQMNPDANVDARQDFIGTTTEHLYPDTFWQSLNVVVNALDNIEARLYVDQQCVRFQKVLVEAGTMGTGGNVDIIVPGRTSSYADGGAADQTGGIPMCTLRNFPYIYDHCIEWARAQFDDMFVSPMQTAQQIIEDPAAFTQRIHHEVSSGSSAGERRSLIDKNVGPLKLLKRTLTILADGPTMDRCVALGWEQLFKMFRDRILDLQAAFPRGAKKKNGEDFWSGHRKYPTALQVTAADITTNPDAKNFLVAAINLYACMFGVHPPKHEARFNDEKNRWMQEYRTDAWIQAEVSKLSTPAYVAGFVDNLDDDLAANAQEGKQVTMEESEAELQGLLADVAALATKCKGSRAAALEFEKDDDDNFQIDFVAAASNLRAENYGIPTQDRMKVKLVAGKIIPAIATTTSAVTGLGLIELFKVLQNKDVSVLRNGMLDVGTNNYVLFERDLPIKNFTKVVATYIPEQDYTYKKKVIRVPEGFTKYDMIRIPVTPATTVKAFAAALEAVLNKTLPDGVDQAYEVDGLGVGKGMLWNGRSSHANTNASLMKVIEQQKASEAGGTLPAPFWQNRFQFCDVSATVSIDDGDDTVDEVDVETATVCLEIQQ
Put plainly: Leishmania donovani Ubiquitin Activating Enzyme (LdE1). The note with it: 30 µM. The format is functional.

Assay [3] addresses AMP-activated protein kinase, AMPK (Homo sapiens) (UniProt P54646+O43741+P54619+Q9UGJ0+Q9Y478+Q13131+Q9UGI9). The assay is described as follows: AMP-dependent Kinase enzyme assay. An in vitro enzyme assay that detects ADP turnover that is directly proportional to AMPK activity. This uses naive AMPK that is activated during the assay with MK-8722. The settings on record: 30 µM. The format is functional.

For assay [4], the target named is Sialic acid-binding Ig-like lectin 9 (Homo sapiens) (UniProt Q9Y336). Put plainly: Hs-Siglec9 ALPHAscreen SOP 20170721. The note with it: 10 µM. A general note: Bead proximity is the source of the signal in Alpha formats.
Sequence of Sialic acid-binding Ig-like lectin 9 (Homo sapiens) (Q9Y336 whole entry): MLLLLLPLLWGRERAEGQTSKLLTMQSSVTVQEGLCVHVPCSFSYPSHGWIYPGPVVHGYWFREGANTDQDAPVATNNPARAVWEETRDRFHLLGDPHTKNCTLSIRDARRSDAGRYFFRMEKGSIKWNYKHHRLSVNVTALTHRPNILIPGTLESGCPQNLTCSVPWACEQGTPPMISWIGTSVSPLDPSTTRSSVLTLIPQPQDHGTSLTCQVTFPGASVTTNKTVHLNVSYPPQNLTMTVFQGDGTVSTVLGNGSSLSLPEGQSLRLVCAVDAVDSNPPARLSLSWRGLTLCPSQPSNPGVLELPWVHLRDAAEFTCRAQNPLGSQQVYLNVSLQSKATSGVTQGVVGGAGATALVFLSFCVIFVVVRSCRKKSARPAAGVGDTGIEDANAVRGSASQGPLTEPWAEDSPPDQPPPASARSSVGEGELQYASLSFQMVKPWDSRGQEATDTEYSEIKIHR
In the next assay the test system is Trypanosoma cruzi. Put plainly: Trypanosoma cruzi phosphomannomutase and mannose-1-phosphate guanylyltransferase assay. The class given is functional. The settings on record: 10 µM.
The target of assay [5] is T2, Arginase-2, mitochondrial (Homo sapiens) (UniProt P78540).
T2 sequence (whole entry): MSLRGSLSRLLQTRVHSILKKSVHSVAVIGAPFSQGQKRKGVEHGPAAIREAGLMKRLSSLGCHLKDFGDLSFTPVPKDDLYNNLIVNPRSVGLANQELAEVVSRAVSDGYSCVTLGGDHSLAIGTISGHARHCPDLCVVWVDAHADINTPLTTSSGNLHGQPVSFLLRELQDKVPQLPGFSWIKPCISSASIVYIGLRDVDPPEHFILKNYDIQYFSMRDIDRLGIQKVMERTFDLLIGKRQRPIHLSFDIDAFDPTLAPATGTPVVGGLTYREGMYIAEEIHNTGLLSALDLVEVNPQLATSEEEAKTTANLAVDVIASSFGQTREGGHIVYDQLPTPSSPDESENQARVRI
Put plainly: in vitro enzyme assay to detect the production of urea directly proportional to the activity of Arginase II. Also: in the data most compounds retested in dose-response had high values. The note with it: 33.3 µM. The class given is functional.

In assay [6] the target is T3, Proteasome subunit beta (Trypanosoma cruzi) (UniProt O96673).
T3 sequence (whole entry): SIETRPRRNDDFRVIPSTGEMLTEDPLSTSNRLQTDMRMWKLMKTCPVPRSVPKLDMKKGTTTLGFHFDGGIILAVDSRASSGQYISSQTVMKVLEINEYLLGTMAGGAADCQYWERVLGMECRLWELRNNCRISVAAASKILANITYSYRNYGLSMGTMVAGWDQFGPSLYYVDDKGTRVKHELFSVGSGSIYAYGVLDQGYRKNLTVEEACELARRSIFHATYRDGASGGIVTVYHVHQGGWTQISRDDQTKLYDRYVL
Put plainly: Trypanosoma cruzi proteasome chymotrypsin-like activity (TcProtChymo) assay. Also: in the data most compounds retested in dose-response had high values. The note with it: 9.37 µM. The class given is functional.

The next assay is filed under the species Homo sapiens. The assay is described as follows: To identify inhibition of the IFN signalling (Jak-Stat) pathway via expression of an eGFP reporter gene under the control of an IFN-stimulated response element (ISRE) containing MxA promoter. The format is functional. The note with it: 30 µM.
Assay [7] concerns the target T4, Tyrosyl-tRNA synthetase, putative (Trypanosoma cruzi (strain CL Brener)) (UniProt Q4DSP6).
T4 sequence (whole entry): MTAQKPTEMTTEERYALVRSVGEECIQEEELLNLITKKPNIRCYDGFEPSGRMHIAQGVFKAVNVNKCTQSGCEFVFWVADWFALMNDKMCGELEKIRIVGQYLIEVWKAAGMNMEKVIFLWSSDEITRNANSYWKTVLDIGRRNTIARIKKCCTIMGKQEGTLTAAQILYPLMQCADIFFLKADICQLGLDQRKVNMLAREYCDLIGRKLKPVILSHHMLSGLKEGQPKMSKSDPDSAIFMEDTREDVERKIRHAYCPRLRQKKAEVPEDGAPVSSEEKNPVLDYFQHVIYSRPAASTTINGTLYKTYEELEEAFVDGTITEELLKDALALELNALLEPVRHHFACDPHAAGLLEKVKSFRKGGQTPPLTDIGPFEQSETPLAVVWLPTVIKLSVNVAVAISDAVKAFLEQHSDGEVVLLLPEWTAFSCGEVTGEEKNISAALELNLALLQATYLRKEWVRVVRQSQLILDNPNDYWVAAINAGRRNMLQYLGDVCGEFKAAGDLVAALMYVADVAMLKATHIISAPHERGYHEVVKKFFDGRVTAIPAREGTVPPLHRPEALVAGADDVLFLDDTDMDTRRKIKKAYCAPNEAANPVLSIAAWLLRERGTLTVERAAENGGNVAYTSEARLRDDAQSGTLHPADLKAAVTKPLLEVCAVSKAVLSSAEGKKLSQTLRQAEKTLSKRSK
The assay is described as follows: Trypanosoma cruzi tyrosyl tRNA synthetase (TcYRS) _High Tyrosine SOP. Also: in the data most compounds retested in dose-response had high values. The format is functional. The note with it: 30 µM.

The target of assay [8] is T4, Tyrosyl-tRNA synthetase, putative (Trypanosoma cruzi (strain CL Brener)). The assay is described as follows: Trypanosoma cruzi tyrosyl tRNA synthetase (TcYRS) SOP. The format is functional. The settings on record: 30 µM.
The target in assay [9] is Chromo domain-containing protein 1 (Saccharomyces cerevisiae (strain ATCC 204508 / S288c) (Baker's yeast)) (UniProt P32657). The assay is described as follows: ScCHD-1 Enzyme Inhibition Assay. Also: in the data most compounds retested in dose-response had high values. The format is functional. The settings on record: 30 µM.
Sequence of Chromo domain-containing protein 1 (Saccharomyces cerevisiae (strain ATCC 204508 / S288c) (Baker's yeast)) (P32657 whole entry, the tested form may be a part): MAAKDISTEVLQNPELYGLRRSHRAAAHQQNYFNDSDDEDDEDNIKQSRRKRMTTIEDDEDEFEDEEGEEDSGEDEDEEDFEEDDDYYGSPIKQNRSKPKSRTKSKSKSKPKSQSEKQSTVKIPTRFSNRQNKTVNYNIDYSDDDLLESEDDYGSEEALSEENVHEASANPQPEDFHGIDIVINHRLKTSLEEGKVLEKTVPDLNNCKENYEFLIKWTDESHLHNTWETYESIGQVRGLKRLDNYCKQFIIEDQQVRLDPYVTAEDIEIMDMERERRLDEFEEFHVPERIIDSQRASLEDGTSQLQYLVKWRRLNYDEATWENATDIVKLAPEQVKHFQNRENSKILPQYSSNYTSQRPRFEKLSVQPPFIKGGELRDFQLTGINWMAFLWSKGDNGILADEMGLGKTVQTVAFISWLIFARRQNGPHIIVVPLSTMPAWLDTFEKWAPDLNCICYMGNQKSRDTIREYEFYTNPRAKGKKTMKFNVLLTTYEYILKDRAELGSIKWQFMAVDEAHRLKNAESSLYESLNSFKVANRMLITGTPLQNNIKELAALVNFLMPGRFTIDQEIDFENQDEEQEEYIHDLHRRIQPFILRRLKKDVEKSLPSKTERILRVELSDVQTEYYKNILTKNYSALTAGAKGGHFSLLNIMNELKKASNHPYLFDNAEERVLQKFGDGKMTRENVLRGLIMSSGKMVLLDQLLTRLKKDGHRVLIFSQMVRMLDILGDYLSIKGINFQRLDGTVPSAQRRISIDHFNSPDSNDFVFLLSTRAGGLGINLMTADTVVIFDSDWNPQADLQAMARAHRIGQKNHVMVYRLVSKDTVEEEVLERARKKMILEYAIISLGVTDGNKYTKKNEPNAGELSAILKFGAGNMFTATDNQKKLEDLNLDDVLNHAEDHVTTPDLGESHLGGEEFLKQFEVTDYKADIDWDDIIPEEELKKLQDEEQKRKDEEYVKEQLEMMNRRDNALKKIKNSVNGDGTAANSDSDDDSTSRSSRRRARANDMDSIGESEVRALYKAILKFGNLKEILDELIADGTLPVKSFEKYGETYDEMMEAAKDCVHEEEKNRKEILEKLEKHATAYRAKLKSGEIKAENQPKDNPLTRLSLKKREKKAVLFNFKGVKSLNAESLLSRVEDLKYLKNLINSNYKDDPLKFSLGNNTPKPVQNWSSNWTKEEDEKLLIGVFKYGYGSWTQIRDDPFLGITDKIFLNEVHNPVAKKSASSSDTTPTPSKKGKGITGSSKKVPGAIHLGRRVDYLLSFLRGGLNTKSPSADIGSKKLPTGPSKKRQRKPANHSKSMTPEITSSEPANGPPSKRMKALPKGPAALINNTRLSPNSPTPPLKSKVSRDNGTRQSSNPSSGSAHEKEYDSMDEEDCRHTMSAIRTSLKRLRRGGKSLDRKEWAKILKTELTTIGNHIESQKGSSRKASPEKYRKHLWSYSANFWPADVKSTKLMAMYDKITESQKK

Turning to `Cc1cccc(CNC(=O)CNc2cc(CO)ccc2Cl)c1`, the Percent Effect in assay [1] is -6.11%; in assay [2] it was 2.63%; in assay [3], 4.86%; in [4] it was -0.518%; in the assay on Trypanosoma cruzi, -1.27%; in assay [5], 1.18%. Further, the Percent Effect is 11% in [6]; -4.91% in the assay listed under Homo sapiens; 4.25% in assay [7]; 7.79% in assay [8]; -2.84% in [9].
As to `Cc1cc(C)n(CC2CN(CC(=O)Nc3c(C)n[nH]c3C)CCO2)n1` (stereo not given), the Percent Effect is -3.28% in assay [1]; 15.6% in assay [2]; 2.77% in assay [3]; 0.0825% in [4]; -8.61% in the assay with Trypanosoma cruzi; 0% in assay [5]. The Percent Effect in assay [6] was 10.5%; in the assay filed under Homo sapiens, 24.1%; in [7], 6.8%; in [8], 12.2%; in [9], -3.32%.
On to `CN(C)S(=O)(=O)c1ccc(CN2CCCC2c2ccc[nH]2)o1` (stereo not given), for which the Percent Effect in [1] was -6.1%; in assay [2], -13.2%; in [3], -1.76%; in assay [4], -2.17%; in the assay with Trypanosoma cruzi, -2.52%; in assay [5] it was -0.719%. Further, the Percent Effect in assay [6] is -2.79%; in the assay listed under Homo sapiens it was -1.99%; in assay [7], 4.43%; in assay [8] it was -6.17%; in assay [9], 5.79%.
Consider `CC(=O)c1cccc(NC(=O)CN2CCCCC2C2OCCO2)c1` (stereo not given), for which the Percent Effect in assay [1] was -5.29%; in assay [2], 5.41%; in assay [3], 1.19%; in assay [4], -1.14%; in the assay on Trypanosoma cruzi, -2.54%; in assay [5], 5%. Moreover, the Percent Effect in [6] is 8.37%; in the assay listed under Homo sapiens it was -2.75%; in assay [7], 5.94%; in assay [8], 11%; in assay [9], -4.75%.
Turning to `Cc1nc2c(c(C)c1CC(=O)Nc1cccc(C#N)c1)c(=O)[nH]n2C`, the Percent Effect in [1] was -5.36%; in assay [2], 7.79%; in [3], 0.36%; in assay [4] it was -4.8%; with Trypanosoma cruzi it was -4.8%; in [5], -1.9%. Moreover, the Percent Effect in [6] was 10.8%; in the assay filed under Homo sapiens, 16.6%; in assay [7] it was 2.86%; in [8] it was 2.35%; in assay [9], -19.9%.
Consider `CCn1cc(CN(C)C(=O)c2cccc(CCC(C)(C)O)c2)cn1`, for which the Percent Effect in assay [1] was -5.71%; in assay [2], 5.33%; in [3], -1.82%; in [4], -0.5%; in the assay on Trypanosoma cruzi, -5.36%; in assay [5] it was 1.04%. Moreover, the Percent Effect in assay [6] was 15%; in the assay listed under Homo sapiens, 9.2%; in assay [7], 7.1%; in [8] it was 6.17%; in assay [9], -6.76%.
Consider `O=C1CC(c2cccnc2)C2(CCN(C(=O)c3ccncc3)CC2)N1` (stereo not given), for which the Percent Effect is -4.11% in assay [1]; 10.8% in assay [2]; 2.03% in [3]; -3.18% in assay [4]; 3.81% with Trypanosoma cruzi; -4.78% in assay [5]. In addition, the Percent Effect in [6] is 17.9%; in the assay filed under Homo sapiens, -0.901%; in assay [7], 4.32%; in [8], 15.4%; in assay [9], 1.46%.
Take `O=C(NCCNc1ncccn1)C1CCN(C(=O)C2CC2)CC1`: the Percent Effect in assay [1] is -2.16%; in [2], 13.5%; in assay [3], 5.28%; in [4], -1.97%; in the assay on Trypanosoma cruzi, -4.55%; in assay [5] it was 5.36%. Besides, the Percent Effect in [6] was found to be 0.718%; in the assay listed under Homo sapiens it was 13.2%; in assay [7], 6.93%; in assay [8], 13.4%; in [9], 3.86%.
Take `Cc1cnn(CC2CCCN2C(=O)Cc2n[nH]c3ccccc23)c1` (stereo not given): the Percent Effect was -5.48% in assay [1]; 10.1% in assay [2]; 14% in assay [3]; 7.2% in [4]; 2.17% in the assay with Trypanosoma cruzi; 7.61% in assay [5]. Besides, the Percent Effect in [6] is -0.0819%; in the assay listed under Homo sapiens, 10.1%; in assay [7], 8.37%; in [8] it was 11.4%; in [9], -3.88%.
For `Cc1nc(N2CCCCC2)ncc1C(=O)N1CC(C)(C)[C@@](C)(O)C1`, the Percent Effect in assay [1] was -4.9%; in [2], 0%; in assay [3] it was -4.56%; in [4] it was 7.93%; in the assay on Trypanosoma cruzi it was -2.05%; in assay [5], 4.22%. Also, the Percent Effect in [6] was -6.09%; in the assay listed under Homo sapiens, 7.42%; in assay [7], 8.6%; in [8] it was 6.17%; in assay [9], -1.76%.
